An excerpt weighted towards active compounds, which were near 2.8% of everything screened.
GLP1R ag: qHTS of GLP-1 Receptor Agonists | Glucagon-like peptide 1 receptor (Homo sapiens), P43220 | Potency, µM (top dose mostly 45.6 µM), for the others: top-dose activation, actives largely listed as activators | HEK293 GLP-1R CRE-luciferase, luminescence, 4-6 h; cells express a hypersensitive GLP-1R form | hit rate 0.007% among 380,000; also: % of control where 0% means no effect
Target sequence (P43220 whole entry, looked up): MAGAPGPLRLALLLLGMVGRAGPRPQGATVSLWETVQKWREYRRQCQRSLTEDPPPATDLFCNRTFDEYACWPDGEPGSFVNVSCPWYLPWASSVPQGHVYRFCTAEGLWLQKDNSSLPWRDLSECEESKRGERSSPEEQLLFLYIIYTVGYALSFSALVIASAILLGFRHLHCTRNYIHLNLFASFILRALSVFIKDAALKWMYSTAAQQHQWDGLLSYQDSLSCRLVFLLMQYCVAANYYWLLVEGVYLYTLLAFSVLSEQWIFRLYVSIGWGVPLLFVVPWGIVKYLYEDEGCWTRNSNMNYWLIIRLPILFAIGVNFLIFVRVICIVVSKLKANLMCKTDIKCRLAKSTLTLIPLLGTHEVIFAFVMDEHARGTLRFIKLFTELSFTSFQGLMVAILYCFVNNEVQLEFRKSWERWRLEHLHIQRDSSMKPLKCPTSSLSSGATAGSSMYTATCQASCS
Mito fusion yeast: qHTS Assay for Small Molecule Inhibitors of Mitochondrial Division or Activators of Mitochondrial Fusion | S. cerevisiae fusion-defective mutant growth rescue, CellTiterGlo 48 h | AID 485298, 2010 | Potency, µM (highest dose often 46.1 µM), for the others: at the top dose growth rescue (activation), actives largely listed as activators | hit rate 0.23% among 320,000; also: % of control where 0% means no effect; nearly all actives have a fitted effect of over 45% in size
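Growth-rescue viability read-out: after 48 h at the non-permissive 37C in glycerol/ethanol YPEG, yeast mitochondrial fusion mutants are measured by CellTiterGlo luminescence; compounds (23 nl pinned per well) restoring growth score as division inhibitors or fusion activators.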
GLP-1R inv ag: qHTS of GLP-1 Receptor Inverse Agonists (Inhibition Mode). hit rate 1.6% among 410,000. AID 624417, 2012. HEK293 GLP-1R CRE-luciferase, luminescence, 24 h; GLP-1R form is constitutively active. Potency, µM (doses to about 38.3 µM), for the others: top-dose activity change, negative = inhibition, actives largely listed as inhibitors; also: % is scaled to controls: 0 for no effect and ±100 for the full control effect; nearly all actives have a fitted effect of over 55% in size
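HEK293 cells stably co-expressing constitutively active GLP-1R and a cAMP-responsive luciferase reporter were seeded in DMEM with 10% Nu serum, given compounds after 12 h, and incubated 24 h at 37 deg C. Luminescence was then read.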
BRCA1 expr act: qHTS Assay to Identify Small Molecule Activators of BRCA1 Expression; MCF7-BRCA1-FFLuc reporter, luminescence, 48 h; response scale: scaled: vehicle 0%, 10 µM genistein 100%; hit rate 1.1% among 380,000; Potency, µM (top dose mostly 46.1 µM), for the others: at the top dose activation, most hits filed as activators; AID 624202, 2012; also: nearly all actives have a fitted effect of over 80% in size
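Quantitative HTS in MCF7 cells stably reporting BRCA1 expression via firefly luciferase. Compound treatment lasts 48 h at 37 °C in phenol-red free MEM. Activation is expressed relative to genistein at 10 microM and DMSO.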
HEK293 tox: qHTS of GLP-1 Receptor Inverse Agonists: Cytotox Screen; HEK293 cAMP-luciferase reporter cells, luminescence, 24 h; Potency, µM (doses to about 38.3 µM), inactives show at the top dose activity change, negative = inhibition, usual class: inhibitors; hit rate 0.13% among 410,000;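 also: loss of luciferase light is scored as toxicity; % is scaled to controls: 0 for no effect and ±100 for the full control effect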
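A 23 nL compound transfer followed 12 hours of cell culture at 37 deg C; exposure then lasted 24 hr. Luciferase assay detection reagent was dispensed and plates read for luminescence after a 12 min room-temperature wait.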
Starred values were filed as active, the others as inactive; u = inconclusive; x = no result given; [ ] = remark or other dose. Calls follow the shape of the dose curve; as a rule, active = well fitted curve in the direction sought with a large enough effect; inconclusive = small, poorly fitted or top-dose-only effect, or another doubt; inactive = no such curve, though single readings can be large; an effect the other way counts as inactive or inconclusive. Potency is read from the fitted curve at half-maximal effect.

SMILES	GLP1R ag	Mito fusion yeast	GLP-1R inv ag	BRCA1 expr act	HEK293 tox
Cc1cccc(NC(=O)c2cc(-c3ccc(C)s3)nc3ccccc23)n1	-13.5%	26.2%	10µM*	-43.5%	-4.2%
CCc1ccccc1Nc1ncnc2c1cnn2-c1ccc(C)cc1C	x	x	12.6µM*	x	-8.9%
Cc1ccc(SCCN2CCC(C)CCC2=O)cc1 (configuration not stated)	1.3%	-0.6%	-0.4%	8.91µM*	2.6%
CCCCSCCCNC(=O)Nc1ccc(C)c(C)c1	4.9%	-0.3%	u	-15.0%	-20.7%
O=C1CC=Nc2ccc([N+](=O)[O-])cc21	-4.5%	x	-7.4%	-22.2%	-21.1%
CC(=O)Nc1sc2c(c1C(N)=O)CCN(Cc1ccccc1)C2	13.5%	1.0%	10.4%	2.4%	388.9%
Cc1cc(C(C)(C)C)ccc1NC(=O)CC(C)(C)CC(=O)O	1.1%	-5.3%	-6.0%	12.6µM*	18.9%
CC1(C)Cc2c(c(N3CCOCC3)nc3snc(N)c23)CO1	-21.8%	6.6%	3.98µM*	-91.9%	-28.3%
O=C(CS(=O)(=O)c1cn(CC(=O)N2CCOCC2)c2ccccc12)Nc1ccccc1F	8.3%	0.3%	13.5%	-11.2%	6.2%
Cc1c(C)c2ccc(OCC(=O)Nc3ccccn3)c(C)c2oc1=O	-4.9%	-18.7%	10µM*	46.7%	18.5%
CC1(Cc2ccc3c(c2)OCO3)C(=O)Nc2ccc(-c3cccc(C(F)(F)F)c3)cc21 (configuration not stated)	-23.5%	x	u	-69.7%	u
CCOC(=O)c1cnc(-n2nc(C)cc2C)nc1N(CC)CC	20.6%	-5.7%	0.0%	-12.4%	2.82µM*
CC(C)c1ccc(Nc2n[nH]c(=S)s2)cc1	-8.0%	x	23.4%	2.51µM*	6.1%
Cc1ccccc1C(=O)N(Cc1nc2ccccc2c(=O)[nH]1)C1CCCC1	8.4%	21.1%	12.6µM*	-17.5%	-7.5%
CCc1sc(C(=O)NC2CCN(C)CC2)cc1Br	-3.1%	-6.2%	10µM*	-8.7%	2.7%
CCOc1ccc(-c2cn3ccccc3n2)cc1[N+](=O)[O-]	u	-1.5%	65.4%	3.98µM*	-16.2%
CCC(=O)Nc1nc(-c2ccc3c(c2)OCCO3)cs1	-2.2%	4.0%	-25.3%	141.4%	-3.0%
Cc1nnc(NC(=O)c2ccc(N3CCCC3=O)cc2)s1	7.1%	-4.0%	8.2%	59.7%	-3.8%
Cc1cc(C)c(S(=O)(=O)c2ccccc2)c(OC(=O)c2c(F)cccc2F)n1	-0.1%	-4.1%	-7.1%	-24.0%	-2.0%
Nc1nc(SCc2ccccc2)[nH]c(=O)c1-c1ccccc1	5.5%	0.4%	-24.0%	10µM*	-1.3%
Nc1ncn(C(=S)Nc2ccccc2)n1	-1.0%	x	u	29.2%	4.47µM*
CC1CCCN(CCCOc2ccc(Cl)cc2Br)C1 (configuration not stated)	-1.8%	18.9%	u	31.7%	-7.9%
OC(c1ccc(OCc2ccccc2)cc1)c1nnc(-c2ccccc2)o1 (configuration not stated)	-8.4%	1.8%	-19.9%	-12.6%	-16.0%
Nc1nc2nc(-c3ccc(F)cc3)cc(C(F)(F)F)n2n1	1.3%	16.9%	13.0%[7.66 µM]	-6.6%	-1.3%[7.66 µM]
COc1cc(N/N=C/c2ccc(N(C)C)cc2)ncn1	-3.9%	-3.7%	u	-28.8%	6.7%
SMILES	GLP1R ag	Mito fusion yeast	GLP-1R inv ag	BRCA1 expr act	HEK293 tox
COc1ccc(N(CC(=O)NCc2ccccc2C)S(=O)(=O)c2ccc(C)cc2)cc1OC	7.3%	3.5%	18.8%	0.0%	-12.4%
Cc1sc(NC(=O)c2ccco2)c(C(c2ccc(F)cc2)N2CCN(C)CC2)c1C (configuration not stated)	-0.4%	8.3%	7.08µM*	-23.1%	u
Cc1ccc(OCC(=O)Nc2ccc(Cl)cc2)c([N+](=O)[O-])n1	2.9%	14.3%	16.4%	11.2µM*	-0.4%
c1ccc(Sc2ccncc2)cc1	0.6%	x	6.2%	3.3%	2.3%
Cc1ccc(/C(N)=N/OC(=O)CSc2ccccc2)cc1	2.0%	-0.4%	29.6%	7.94µM*	12.7%
NC(=O)[C@@H]1CC2(CC(c3cccc(NC(=O)COc4ccc(Cl)cc4)c3)=NO2)CN1C(=O)COc1ccc(Cl)cc1 (some centres not stated)	-2.3%	2.3%	11.2µM*	-51.4%	-25.9%
CC(=O)N1CCC2(CC1)NC(=O)N(c1ccccc1)N2	-1.4%	8.0%	u	-18.7%	-20.9%
CNc1nc(Cl)c(SC)c(NCc2ccc(F)cc2)n1	34.9%	6.0%	-8.6%	-4.0%	-8.4%
Cc1cc(C)c2sc(N(CCN(C)C)C(=O)c3cc(Cl)sc3Cl)nc2c1	5.2%	-2.2%	u	-21.3%	-1.0%
Cc1cc(-c2ccc(C(=O)O)s2)cnc1N	-1.0%	-4.4%	3.7%	7.08µM*	2.4%
CCOC(=O)C1=C(N)N(c2ccccc2)C(=O)C1	-14.9%	1.4%	15.8%	-22.3%	-4.4%
CSc1ncnc2c1ncn2CCCNC1CCN(Cc2ccccc2)CC1	-2.7%	x	u	-4.4%	-10.2%
COc1ccc2c(c1)CCc1c(C(=O)Nc3c(C)nn(Cc4ccccc4Cl)c3C)noc1-2	x	x	10µM*	x	-11.2%
CCCOc1ccc(-c2csc(N)n2)cc1[N+](=O)[O-]	6.6%	12.4%	32.7%	7.94µM*	-20.3%
CCN(CC)c1ccc(C(=O)Nc2ccccc2)cc1[N+](=O)[O-]	14.8%	18.2%	u	10µM*	-37.3%
CC1CCCN(C(c2cccs2)c2nnnn2Cc2ccccc2)C1 (configuration not stated)	5.9%	15.0%	11.2µM*	-61.9%	-3.4%
OC(CNCCNc1ncccc1C(F)(F)F)Cn1ccc2ccccc21 (configuration not stated)	21.6%	3.0%	10µM*	-24.1%	-5.4%
Cc1c(C(=O)c2ccccc2)oc2ccc3ccccc3c12	12.9%	4.9%	4.3%	10µM*	2.6%
CCc1sc(C(=O)N2CCCN(C)CC2)cc1Br	4.3%	-1.2%	u	9.1%	-15.6%
O=C(Cc1ccc(Br)cc1)N1CCN(c2ccc(F)cc2)CC1	0.3%	10.6%	u	-5.2%	-16.3%
NC(=O)COc1ccccc1C(=O)O	-2.0%	-6.8%	13.0%[7.66 µM]	-21.3%	1.9%[7.66 µM]
O=C(NCc1ccccn1)c1ccc([N+](=O)[O-])cc1	3.4%	11.9%	11.7%	-2.1%	-4.6%
CC(C)c1ccc(/C=C/C(=O)NC(=S)Nc2ccc(CN3CCOCC3)cc2)cc1	-1.0%	27.4%	u	-81.6%	10µM*
CC1CC(=O)Nc2ccccc2N1S(=O)(=O)c1ccc(F)cc1F (configuration not stated)	2.1%	-1.2%	-6.3%	-4.8%	u

Screening results deposited in PubChem BioAssay by National Center for Advancing Translational Sciences (NCATS).
